Data reported in PubChem BioAssay (NCI).
The panel holds about 83,000 compounds, 20% with a hit somewhere; the sample as a whole holds those more often.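 Method: cells in 96-well plates; compound added at one concentration; 48 h incubation; percent growth measured; values under 10 scored active.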 Unmarked numbers belong to inactive results. Calls of active or inactive are those of the source.

Tests used:
Assay in all cases: NCI-60 one-dose screen, 48 h (100 = growth as untreated, 0 = no growth, -100 = all killed)
Conditions in all cases: 10 µM unless noted
BT-549 breast = test system: BT-549 breast
MDA-MB-435 melanoma = test system: MDA-MB-435 melanoma
SW-620 colon = test system: SW-620 colon
MCF7 breast = test system: MCF7 breast
HCT-116 colon = test system: HCT-116 colon
HCC-2998 colon = test system: HCC-2998 colon
KM12 colon = test system: KM12 colon

| Compound | growth (BT-549 breast) | growth (MDA-MB-435 melanoma) | growth (SW-620 colon) | growth (MCF7 breast) | growth (HCT-116 colon) | growth (HCC-2998 colon) | growth (KM12 colon) |
| --- | --- | --- | --- | --- | --- | --- | --- |
| COc1cc(Oc2cc(-c3cccnc3)ccc2NC(=O)Nc2ccc(F)cc2F)cc(OC)c1OC | 103% | 109% | 104% | 94.2% | 97.8% | 106% | 108% |
| Clc1ncn[nH]1 | 105% | 96.9% | 111% | 90.3% | 108% | 89.8% | 101% |
| O=C1/C(=C/c2ccc([N+](=O)[O-])o2)Oc2ccc(Br)cc21 | -54.1% (active) | -40.7% (active) | -70.5% (active) | 16.7% | -64% (active) | 102% | 87.1% |
| CCCCCCCCCCCCCCCCCC1=NC(C)(C)CN1CCO | 58.9% | -60.1% (active) | -60.4% (active) | -59.5% (active) | -67% (active) | -87.6% (active) | -76.3% (active) |
| Cc1cc(O)c2c(c1)C[C@H]1[C@@H]3CC[C@H]4CC(=O)CC[C@]4(C)[C@H]3CC(=O)[C@]21C | 91.4% | 91.1% | 103% | 95.6% | 77.1% | 87.9% | 81.2% |
| O=C1/C(=C/c2ccc3cccc(Cl)c3n2)SC(=S)N1CCc1ccc(O)cc1 | 95.2% | 85.5% | 95% | 86.3% | 99.2% | 118% | 84.8% |
| CC/C(=C\c1ccc(N(C)C)cc1)c1ccncc1 | 65.8% | -6.41% (active) | 19.9% | 28.8% | 22.2% | 66.6% | 20.4% |
| COc1ccc2[nH]cc(/C=C3/C(=O)Nc4ccc(F)cc43)c2c1 | 134% | 93.8% | 101% | 56.3% | 86% | 93% | 27% |
| Cc1ccc(NC(=O)Nc2ccc(-c3cccnc3)cc2N2CCC(CO)CC2)cc1 | 25.2% | 4.25% (active) | 20.3% | 9.77% (active) | 8.43% (active) | 14.1% | 20.1% |
| CCN1CCN(c2cc(-c3cn[nH]c3-c3cc(C)cc(OC)c3)nc(-c3cccnc3)n2)CC1 | 92.9% | 81.2% | 82.6% | 82.6% | 38.4% | 91.3% | 50.6% |
| Cc1c(C)c(N2C(=O)C=CC2=O)c(C)c(C)c1N1C(=O)C=CC1=O | 110% | 102% | 81.7% | 103% | 83% | 97.1% | 119% |
| Cc1cc(NC(=O)c2ccc(N)cc2)ccc1N=Nc1ccc2c(O)c(N=Nc3ccc(Cl)c(S(=O)(=O)O)c3)c(S(=O)(=O)O)cc2c1 | 102% | 95.5% | 92.6% | 80.1% | 71.5% | 73.1% | 90% |
| COc1ccc(/C=N/NC(=O)c2ccc(S(C)(=O)=O)cc2)cc1OC | 109% | 109% | 99.8% | 92.4% | 89% | 98.5% |  |
| COc1ccc(-c2nn(-c3ccccc3)cc2/C=C2\SC(=S)N(CCc3ccc(O)cc3)C2=O)cc1 | 103% | 84.4% | 87.6% | 70.5% | 90.2% | 107% | 81.5% |
| N#Cc1cnc2cc(OC[C@H](O)CO)c(NC(=O)CC3CSSC3)cc2c1Nc1ccc(OCc2cccc(F)c2)c(Cl)c1 | -62.2% (active) | -82.7% (active) | -70.8% (active) | -69.2% (active) | -42.8% (active) | -81.9% (active) | -81.8% (active) |
| CC(=O)n1c2ccccc2c2ccccc21 | 119% | 106% | 106% | 104% | 102% | 96.1% | 114% |
| Nc1ccc2c(c1)/C(=N/O)c1cc([N+](=O)[O-])ccc1-2 | 50.8% | 50.9% | 13.1% | 81.8% | 47.3% | 103% |  |
| O=C1N(C2CCCCC2)C(=O)N1C1CCCCC1 | 33.6% | 57.4% | 48.5% | 42.9% | 44.2% | 49.3% | 7.4% (active) |

| Compound | growth (BT-549 breast) | growth (MDA-MB-435 melanoma) | growth (SW-620 colon) | growth (MCF7 breast) | growth (HCT-116 colon) | growth (HCC-2998 colon) | growth (KM12 colon) |
| --- | --- | --- | --- | --- | --- | --- | --- |
| Cc1c(C(N)=O)sc2c1C(=O)N(Cc1ccccc1)C1=NN=C(c3ccc(Cl)cc3)CN12 | 58.2% | 66.3% | 57.5% | 37.8% | 18.8% | 40.9% | 42.6% |
| COc1ccc2c(c1)/C(=C\c1c[nH]c3ccc(F)cc13)C(=O)N2 | 106% | 91.5% | 107% | 60.3% | 80% | 92.7% | 21.1% |
| CCC1=C(c2ccc(OC)cc2)C(C)Oc2cc(OC(C)=O)ccc21 (configuration not stated) | 95.4% | 40.7% | 90.5% | 82.4% | 74.5% | 107% | 77.7% |
| CC[C@]1(O)CC2CN(CCc3c([nH]c4ccccc34)[C@@](C(=O)OC)(c3cc4c(cc3OC)N(C)[C@H]3[C@@](O)(C(=O)OC)[C@H](OC(C)=O)[C@]5(CC)C=CCN6CC[C@]43[C@@H]65)C2)C1 (some centres not stated) | 34.2% | -17.8% (active) | 21.6% | 8.22% (active) | 1.69% (active) | -23.4% (active) | -7.67% (active) |
| Clc1ccc([C@@H]2C[C@@H]3Cc4cc(Br)c5ccccc5c4N2O3)c(Cl)c1 | 97.7% | 4.61% (active) | 55.4% | 34% | 76.6% | 87% |  |
| Cc1cc([N+](=O)[O-])c(C)cc1C(=O)O | 92.5% | 102% | 108% | 97.6% | 102% | 109% | 102% |
| CC1=NN(c2ccccc2Cl)C(=O)/C1=C\c1cn(S(=O)(=O)c2ccc(C)cc2)c2ccccc12 | 112% | 105% | 98.4% | 113% | 88.2% | 88.5% | 109% |
| CC1SC(c2c(Cl)cccc2Cl)N(NC(=O)c2[nH]c3ccc(F)cc3c2-c2ccccc2)C1=O (configuration not stated) | 75.7% | 61.9% | 17% | 42.3% | -43.8% (active) | 11.2% | 46.4% |
| Cc1nc(N)[nH]c(=O)c1C | 45.1% | 106% | 125% | 95% | 101% | 81.1% | 122% |
| O=C(Nc1ccc(Nc2ccncc2)cc1)c1ccc(Nc2ccnc3ccc([N+](=O)[O-])cc23)cc1[N+](=O)[O-] | 38.8% | 63.1% | 96.8% | 50.8% | 54.4% | 104% |  |
| c1coc([C@@H]2C[C@@H]3Cc4ccc5ccccc5c4N2O3)c1 | 105% | 103% | 103% | 84.6% | 99.2% | 107% | 107% |
| CN1CCN(Cc2ccc(NC(=O)c3[nH]ncc3Nc3ccnc4ccnn34)cc2)CC1 | 74.1% | 56.1% | 70.1% | 35.9% | 33.7% | 68.7% | 32.7% |
| CC(=O)c1ccc2c3c(n(C)c2c1)CCCC3 | 96.5% | 97.8% | 110% | 95.9% | 99.1% | 93.7% | 112% |
| O=C(O)c1ccc(NC(=O)c2ccc(Nc3ccnc(C(F)(F)F)c3)cc2)cc1 | 109% | 104% | 105% | 100% | 104% | 103% | 93.2% |
| C[n+]1ccc(C#N)c2ccccc21 | 102% | 95.8% | 90.6% | 87.5% | 80% | 114% | 100% |
| Cc1nn(-c2ccccc2)c2ncc3c(c12)C(=O)N(Cc1ccccc1)C3=O | 76.4% | 90.7% | 61% | 58.8% | 10.5% | 63% |  |
| Cc1nn(-c2ccc(Cl)cc2)c2nc3c(nc12)C(=O)C(=O)c1ccccc1-3 | 92.1% | 97.7% | 67.2% | 49.7% | 80.2% | 66.6% | 61.9% |
| O=C(/C(=N/O)S(=O)(=O)c1ccccc1)c1cccs1 | 103% | 105% | 117% | 98% | 96.4% | 93.2% | 107% |
